Sampled rows, rich in hits. Any-hit rate of the full collection: about 15%.
ELG1 DNA repair – blocks ELG1-dependent DNA repair in HEK293T cells. HEK293T ELG1-luciferase reporter, luminescence, 16 h; DNA damage induced by 5-fluorouridine. Potency, µM (doses to about 46.1 µM), for inactives: at the top dose activity change, negative = inhibition, usual class: inhibitors. 330,000 tested, 2.3% active. AID 504467; also: nearly all actives have a fitted effect of over 55% in size
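Cells (2,000 per well) received 5-fluorouridine plus test compound or DMSO and were incubated 16 hr at 37 °C, 5% CO2. Luciferase activity was read by luminescence 30 min after ONE-Glo addition; signal suppression marked inhibition of damage-induced ELG1 function.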
TDP1 cell CPT – growth inhibition of DT40 Tdp1-/-;hTDP1 cells with camptothecin (screen for TDP1 inhibitors) | chicken DT40 Tdp1-/-;hTDP1 cells + 20 nM CPT, ATP luminescence, 48 h | Potency, µM (highest dose often 46.2 µM), without a hit: at the highest dose activity change, negative = growth inhibition, actives largely listed as inhibitors | 420,000 tested, 12% active | AID 686979; also: nearly all actives have a fitted effect of over 55% in size
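Cell growth measured by CellTiter-Glo luminescence after a minimum 48 h, 37 C compound exposure with 20 nM CPT in Tdp1-knockout DT40 cells stably expressing hTDP1, seeded 400/well; qHTS titration format.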
RORgamma inh – inhibitors of mouse ROR gamma transcriptional activity. Drosophila S2 Gal4-RORgamma UAS-luciferase reporter, 20 h. Potency, µM (top dose mostly 53.6 µM), without a hit: top-dose activity change, negative = inhibition, hits mostly inhibitors. 310,000 tested, 5.4% active; also: nearly all actives have a fitted effect of over 60% in size
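ROR gamma transcriptional activity was tracked as Gal4-UAS luciferase output in stably transfected Drosophila Schneider cells, with compound added 1 hr before 700 uM copper sulfate induction and a 20 hr ambient-temperature incubation.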
Gal4-VP16 FLuc – Gal4-VP16 reporter inhibition counter-screen; 310,000 tested, 3.5% active; Potency, µM (series often up to 53.6 µM), without a hit: at the highest dose activity, negative = inhibition, most hits filed as inhibitors; Drosophila S2 Gal4-VP16 UAS-luciferase, luminescence, 20 h;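 also: Gal4-VP16 expression switched on by copper sulfate through the metallothionein promoter; nearly all actives have a fitted effect of over 50% in size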
12-LOX inh – ALOX12 (human) lipoxygenase inhibition. P18054. Potency, µM (highest dose often 108 µM), inactives show at the top dose activity change, negative = inhibition, hits mostly inhibitors. purified 12hLO, xylenol orange hydroperoxide absorbance. 580,000 tested, 1.1% active
Target sequence (P18054 whole entry, looked up): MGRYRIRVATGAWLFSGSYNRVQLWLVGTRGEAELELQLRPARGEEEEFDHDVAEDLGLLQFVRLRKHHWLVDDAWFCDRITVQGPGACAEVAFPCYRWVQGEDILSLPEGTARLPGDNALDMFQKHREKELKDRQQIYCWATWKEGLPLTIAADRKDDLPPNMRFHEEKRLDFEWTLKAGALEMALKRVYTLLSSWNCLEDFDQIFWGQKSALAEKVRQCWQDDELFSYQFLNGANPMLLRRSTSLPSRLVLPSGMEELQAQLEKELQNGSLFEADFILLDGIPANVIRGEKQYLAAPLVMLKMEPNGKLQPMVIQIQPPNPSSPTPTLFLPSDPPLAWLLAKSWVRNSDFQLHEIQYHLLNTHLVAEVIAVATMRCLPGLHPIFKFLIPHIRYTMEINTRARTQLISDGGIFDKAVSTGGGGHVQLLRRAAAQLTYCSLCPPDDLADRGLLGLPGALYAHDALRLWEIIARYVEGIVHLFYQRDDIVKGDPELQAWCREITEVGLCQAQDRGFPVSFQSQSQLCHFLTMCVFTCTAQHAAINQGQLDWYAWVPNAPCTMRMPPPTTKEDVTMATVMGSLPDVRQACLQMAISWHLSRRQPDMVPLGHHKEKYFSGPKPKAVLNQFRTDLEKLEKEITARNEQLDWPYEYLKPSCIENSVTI
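Purified human 12hLO (150 nM final) in 25 mM Hepes, 0.01% Triton X-100, pH 7.0 was preincubated 15 min at room temperature with compound. Then 40 uM arachidonic acid was added, 30 min. Hydroperoxide was read by Fe-XO absorbance ratio 573/405 nm.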
DT40 TDP1 no CPT – qHTS for Inhibitors of human tyrosyl-DNA phosphodiesterase 1 (TDP1): qHTS in cells in absence of CPT; 420,000 tested, 15% active; DT40 Tdp1-/- hTDP1 cells, no CPT, ATP luminescence, 48 h; Potency, µM (titrated, usually from 46.2 µM), for the others: at the top dose activity change, negative = growth inhibition, actives largely listed as inhibitors; also: nearly all actives have a fitted effect of over 55% in size
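DT40 Tdp1-/-;hTDP1 cells, no CPT (DMSO vehicle only), 400 cells/well; compounds pin-transferred; ≥48 hr, 37 °C; CellTiter-Glo 30 min RT dark, luminescence read.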
The depositor's hits bear a star; ? = inconclusive; nt = not tested or not shown; [ ] = dose if it differs, or a comment. Calls follow the shape of the dose curve; as a rule, active = well fitted curve in the direction sought with a large enough effect; inconclusive = small, poorly fitted or top-dose-only effect, or another doubt; inactive = no such curve, though single readings can be large; an effect the other way counts as inactive or inconclusive. % is scaled to controls: 0 for no effect and ±100 for the full control effect; potency is read from the fitted curve at half-maximal effect.

SMILES	ELG1 DNA repair	TDP1 cell CPT	RORgamma inh	Gal4-VP16 FLuc	12-LOX inh	DT40 TDP1 no CPT
COCCn1c(C)cnc1CCNC(=O)c1ccc(OC)nc1	nt	nt	nt	nt	53%	nt
O=C(NC1CCCCC1)c1cnn2c(C(F)(F)F)cc(-c3ccco3)nc12	?	23µM*	?	-17%	?	?
CN(C)c1ccnc(Nc2ccccc2)c1C#N	2%	-9%	4%	-6%	-20%	-8%
CCN(Cc1cccs1)C(=O)CN1C(=O)NC2(CCCc3ccccc32)C1=O (configuration not stated)	12%	21µM*	nt	nt	-19%	-19%
CC1CN(S(=O)(=O)c2cccc(C(=O)Nc3ccccc3N3CCCC3)c2)CC(C)O1 (configuration not stated)	-10%	?	nt	nt	2%	12µM*
O=C(NCc1ccco1)N1CCc2nc3cc(-c4ccccc4Cl)[nH]n3c(=O)c2C1	nt	nt	nt	nt	51%	nt
COc1cc(CCN2C(=O)c3cccc4cccc(c34)C2=O)c(S(=O)(=O)NCCCO)cc1OC	5.8µM*	?	7%	-13%	-6%	?
O=C(NC(=S)Nc1ccc(Cc2ccncc2)cc1)c1ccc(F)cc1	?	?	4.5µM*	?	?	16µM*
CCOC(=O)Cc1csc(NC(=O)Nc2ccc(OC(F)(F)F)cc2)n1	2.1µM*	?	34%	-11%	159%	18µM*
COc1ccc(NS(=O)(=O)c2ccc(-c3cnc(C4CC4)o3)cc2)cc1OC	1.8µM*	2.1µM*	?	7.1µM*	17%	1.6µM*
CC(=O)c1cc(-c2ccccc2)n(CCC(=O)Nc2ccc(C)cc2C)c1C	nt	?	nt	nt	-25%	-19%
Cn1nc([N+](=O)[O-])nc1Oc1ccccc1F	6%	-2%	-13%	8%	16%	-6%
CC(C)(C)c1ccc(N2C(=O)CSC2c2cccnc2)cc1 (configuration not stated)	0%	?	40%	-3%	5%	8.2µM*
O=C(Cn1ccc2cc(S(=O)(=O)N3CCCCCC3)ccc21)NCCc1ccc(Cl)cc1	nt	16µM*	nt	nt	-21%	18µM*
COc1cccc(Cn2c(CNS(=O)(=O)c3ccc4c(c3)CCCC4)nc3cccnc32)c1	nt	?	nt	nt	-7%	?
Cc1cccc(N2CCN(CC(O)COc3ccccc3Cl)CC2)c1 (configuration not stated)	-8%	?	-5%	-4%	0%	16µM*
CCN(CCCNC(=O)c1cc2c(Cl)nc3ccccc3c2s1)Cc1ccccc1	nt	?	nt	nt	?	23µM*
CCC(=O)N1CCCC(C(=O)N(C)Cc2cccc(C(F)(F)F)c2)C1 (configuration not stated)	nt	nt	nt	nt	9%	nt
COc1ccccc1-c1nnc2sc(COc3ccccc3)nn12	?	-18%	-7%[10 µM]	0%	23%	-27%
CC(C)NC(=O)Cc1ccc(-n2c(=O)c3ccccc3n(Cc3cccc(Cl)c3)c2=O)cc1	nt	nt	nt	nt	0%	nt
Cn1nc(C(=O)NC2CCN(c3cc(-c4cccs4)[nH]n3)C2)c2ccccc21 (configuration not stated)	nt	nt	nt	nt	29%	nt
Cc1ccc(CCNC(=O)c2c3c(nc4ccccc24)C(=O)N(C2CCCCC2)C3)cc1	nt	21µM*	nt	nt	-16%	10µM*
CCNC(=O)N[C@H]1[C@H](O)[C@H](O)C[C@@H]1c1cccc(C)c1	nt	nt	nt	nt	19%[176 µM]	nt
N#C/C(=C\c1cccs1)c1nc2ccccc2[nH]1	?	-19%	7%	20%	?	-43%
CC(C)(C)c1ccc(C(=O)Nc2ccc(C(O)[C@H]3COCC(=O)N3Cc3ccccn3)cc2)cc1 (some centres not stated)	nt	nt	nt	nt	5%	nt
SMILES	ELG1 DNA repair	TDP1 cell CPT	RORgamma inh	Gal4-VP16 FLuc	12-LOX inh	DT40 TDP1 no CPT
Cn1ccc2c(N3CCCCC3)cc3c(c21)C1CCC3O1 (configuration not stated)	nt	-5%	nt	nt	?	-22%
CN1CCN(C(=O)CN2CCN(C(C(=O)O)c3cn(C)c4cc(C(=O)O)ccc34)CC2)CC1 (configuration not stated)	nt	nt	nt	nt	-2%	nt
O=C(Nc1ccc(Br)cn1)Nc1ccccc1Cl	nt	nt	nt	nt	-1%	nt
Cc1ccc2nc(-c3ccc(F)cc3)c(Cc3cccc(F)c3)n2c1	nt	nt	nt	nt	-56%	nt
CCOC(=O)Cc1csc(NC(=O)c2cnc3sc(C)cn3c2=O)n1	?	?	28%	-7%	-11%	21µM*
Oc1ccc([C@@H]2CNCCc3c2cc(O)c(O)c3Cl)cc1	nt	?	-9%	-9%	?	30µM*
Cc1cc(=O)oc2c(C)c(OCC(=O)N3CCN(c4cccc(Cl)c4)CC3)ccc12	?	21µM*	-36%	4%	?	23µM*
COc1ccc(OC)c(CN2CCC(Cc3ccccc3)CC2)c1	-13%	?	-6%	2%	?	16µM*
CN(Cc1ccccc1)c1cc2c(c3c1ccn3C)C1CCC2O1 (configuration not stated)	nt	?	nt	nt	?	18µM*
Cc1ccnc(NC(=O)CSc2ccc3c(c2)OCCO3)c1	?	-16%	nt	nt	-28%	?
COC(=O)C1C(=O)C2=C(CC1C)NC(C)=C(C(=O)OC1CCCCC1)C2c1ccc(N(C)C)cc1 (configuration not stated)	?	?	?	-10%	0%	16µM*
CCOc1ccccc1CNS(=O)(=O)c1ccc2c(c1)oc(=O)n2C	-4%	?	-24%	-1%	4µM*	-5%
CCOc1cccc(C(=O)Nc2ccc(NC(=O)c3cc4ccccc4o3)c(OC)c2)c1	1%	?	?	?	29%	?
CCC(C)NC(=O)c1sc2ncccc2c1-n1c(C)ccc1C (configuration not stated)	nt	21µM*	nt	nt	-24%	26µM*
COc1ccc(-c2csc(NC(=O)c3ccc(S(=O)(=O)N4CCc5ccccc5C4)cc3)n2)c(OC)c1	?	?	11%	-11%	-15%	13µM*
